Measurements reported in PubChem BioAssay (EPA / NIEHS).
The source made the active and inactive calls. The calls were made as follows: active = hit-call score of the fitted dose curve at least 0.9, where 1 is the maximum; inactive = score below 0.9.

Legend:
[1] = BSK_3C_SRB: Viability Assessment in the BioMAP Diversity Plus: 3C Assay (AID 2283023); conditions: primary human endothelial cells (HUVEC);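 also: fitted both ways against DMSO so a hit may be signal rise or drop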
How it was run: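 Human umbilical vein endothelial cells in the 3C system, treated 24 h. Total protein measured by 0.1% sulforhodamine B staining after 10% TCA fixation, read at 560 nm; bidirectional fit versus DMSO.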

[2] = read-out: Matrix Metallopeptidase 1 (MMP1), MMP1 (gene 4312); assay: BSK_BE3C_MMP1: BioMAP Diversity Plus: BE3C Assay for Matrix Metallopeptidase 1 (MMP1) Biomarker Activity (AID 2283024); conditions: primary human bronchial epithelial cells; actives raise or lower the signal
How it was run: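 Human bronchial epithelial cells (BE3C system) exposed to compound for 24 h; MMP1 then quantified by ELISA. Activity was fitted in both directions relative to DMSO.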

[3] = BSK_3C_Vis: BioMAP Diversity Plus: 3C Assay for Morphology Visualization (AID 2283025); conditions: primary human endothelial cells (HUVEC);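 also: fitted both ways so gain or loss versus DMSO counts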;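 as to AC50: light microscopy image of cell morphology used as background control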
How it was run: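 Chemicals were added to primary human umbilical vein endothelium, cells were incubated 24 h, and morphology was then visualized by light microscopy. Gain or loss of signal was fitted bidirectionally relative to DMSO.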

[4] = BSK_4H_SRB: Viability Assessment in the BioMAP Diversity Plus: 4H Assay (AID 2283027); conditions: primary human endothelial cells (HUVEC);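 also: cells exposed to compound for 24 h before staining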;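 as to AC50: curves fitted both ways versus DMSO so AC50 may be loss or gain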
How it was run: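 Human umbilical vein endothelial cells, 24 h after chemical dosing; total protein measured by 0.1% sulforhodamine B staining after 10% TCA fixation, read at 560 nm. Bidirectional fitting against DMSO.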

[5] = BSK_BE3C_SRB: Viability Assessment in the BioMAP Diversity Plus: BE3C Assay (AID 2283028); conditions: primary human bronchial epithelial cells;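 as to AC50: fitted both ways so AC50 may mark signal gain or loss versus DMSO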
How it was run: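 Human bronchial epithelial primary cells in confluent culture, 24 h after chemical dosing; total protein by 0.1% SRB staining after 10% TCA fixation, read at 560 nm. Bidirectional fitting versus DMSO baseline.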

[6] = read-out: Thrombomodulin, THBD (gene 7056); assay: BSK_3C_Thrombomodulin: BioMAP Diversity Plus: 3C Assay for Thrombomodulin Biomarker Activity (AID 2283029); conditions: primary human endothelial cells (HUVEC); actives raise or lower the signal
How it was run: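 Read-out is ELISA of thrombomodulin on human umbilical vein endothelium 24 h after chemical dosing. Gain or loss of signal is scored relative to DMSO. Overt cytotoxicity is checked in parallel cultures by sulforhodamine B staining.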

[7] = read-out: Urokinase-type plasminogen activator receptor (uPAR), PLAUR (gene 5329); assay: BSK_4H_uPAR: BioMAP Diversity Plus: 4H Assay for Urokinase-type plasminogen activator receptor (uPAR) Biomarker Activity (AID 2283030); conditions: primary human endothelial cells (HUVEC); actives raise or lower the signal
How it was run: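 Human umbilical vein endothelial cells in the 4H system, 24 h after chemical dosing. Cell-surface uPAR measured by ELISA, fitted in both directions versus DMSO; cytotoxicity checked by SRB total protein in parallel cultures.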

[8] = read-out: Vascular endothelial growth factor receptor 2 (Homo sapiens) (UniProt P35968); assay: BSK_4H_VEGFRII: BioMAP Diversity Plus: 4H Assay for Vascular endothelial growth factor receptor 2 (VEGFR2) Biomarker Activity (AID 2283031); conditions: primary human endothelial cells (HUVEC); actives raise or lower the signal
How it was run: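 Primary human umbilical vein endothelial cells (4H system), 24 h exposure; cell-surface VEGFR2 measured by ELISA. Bidirectional fitting versus DMSO; cytotoxicity checked in parallel by SRB total-protein staining.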

[9] = read-out: Human Leukocyte Antigen - DR isotype (HLADR), HLA-DRA (gene 3122); assay: BSK_BE3C_HLADR: BioMAP Diversity Plus: BE3C Assay for Human Leukocyte Antigen - DR isotype (HLADR) Biomarker Activity (AID 2283032); conditions: primary human bronchial epithelial cells; actives raise or lower the signal
How it was run: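 ELISA read-out of HLA-DR on human lung bronchial epithelial primary cells, measured 24 h post-dosing. Both increases and decreases were scored relative to DMSO vehicle.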

[10] = read-out: Pselectin, SELP (gene 6403); assay: BSK_4H_Pselectin: BioMAP Diversity Plus: 4H Assay for Pselectin Biomarker Activity (AID 2283026); conditions: primary human endothelial cells (HUVEC); actives raise or lower the signal
How it was run: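 ELISA read-out of P-selectin on human umbilical vein endothelium after 24 h of dosing. Values derive from bidirectional fitting relative to DMSO. Parallel SRB protein staining flagged overt cytotoxicity.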

Measured: AC50

Clc1nc(Cl)c(Cl)c(Cl)c1Cl
active: [3] 37.5 µM | [9] 26.4 µM
not listed: [10]
inactive: all other assays above

COc1ccc(-n2nc(C(F)F)cc2-c2ccc(S(C)=O)cc2)cc1 (stereo not drawn)
not listed: [7]
inactive: all other assays above

Nc1cccc(N)c1
not listed: [10]
inactive: all other assays above

CNCc1ccc(NC(=O)c2c[nH]c3c2C(=O)CCC3)cc1
not listed: [8]
inactive: all other assays above

CC[C@H]1OC(=O)[C@H](C)[C@@H](O[C@H]2C[C@@](C)(OC)[C@@H](O)[C@H](C)O2)[C@H](C)[C@@H](O[C@@H]2O[C@H](C)C[C@H](N(C)C)[C@H]2O)[C@](C)(O)C[C@@H](C)C(=O)[C@H](C)[C@@H](O)[C@]1(C)O
not listed: [8]
inactive: all other assays above

CCNc1ccccc1
not listed: [10]
inactive: all other assays above

CCOC(=O)COc1ccc2c(c1)CC(NCC(O)c1cccc(Cl)c1)CC2 (stereo not drawn)
inactive: [2] | [5] | [6]
active: [1] 26.7 µM | [3] 34.2 µM | [10] 29.8 µM | [4] 28.1 µM | [7] 28.7 µM | [9] 30.3 µM

Cc1ccc(C)c(O)c1
not listed: [8]
inactive: all other assays above

C1N2CN3CN1CN(C2)C3
not listed: [8]
inactive: all other assays above

O=C1OC(=O)C2C3C=CC(C3)C12 (stereo not drawn)
not listed: [8]
inactive: all other assays above

CC[C@H](C)C(=O)O[C@H]1C[C@@H](C)C=C2C=C[C@H](C)[C@H](CC[C@@H]3C[C@@H](O)CC(=O)O3)[C@H]21
inactive: [6]
active: [1] 9.87 µM | [2] 33.8 µM | [3] 28.3 µM | [10] 32.9 µM | [4] 19.9 µM | [7] 19.9 µM | [9] 35.9 µM

CCCCCCCCO
not listed: [8]
inactive: all other assays above

O=P(OC(CCl)CCl)(OC(CCl)CCl)OC(CCl)CCl
active: [2] 7.97 µM | [3] 39 µM
not listed: [8]
inactive: all other assays above

On1ccccc1=S
active: [1] 29.7 µM | [2] 10.9 µM | [3] 38.4 µM | [10] 11.8 µM | [4] 14.8 µM | [5] 9.28 µM | [6] 5.96 µM | [7] 19.8 µM | [9] 3.31 µM

C=CC(=C)CCC=C(C)C
not listed: [10]
inactive: all other assays above

COCCOc1cc2cc(C(=O)NC3CCN(C(C)C)CC3)n(CC(=O)Nc3ccc(Cl)cn3)c2cn1
not listed: [8]
inactive: all other assays above

CC(=O)c1ccc2c(c1)[C@H](NC(=O)c1ccc(F)cc1)[C@@H](O)C(C)(C)O2
not listed: [10]
inactive: all other assays above

CN(C)c1ccc(Cc2ccc(N(C)C)cc2)cc1
active: [2] 12.6 µM | [9] 36.3 µM
not listed: [10]
inactive: all other assays above

CCC(C)(C)C(=O)O[C@H]1C[C@@H](C)C=C2C=C[C@H](C)[C@H](CC[C@@H]3C[C@@H](O)CC(=O)O3)[C@H]21
active: [1] 3.97 µM | [2] 31.9 µM | [3] 20 µM | [4] 10.1 µM | [5] 36.1 µM | [6] 0.526 µM | [7] 20 µM | [9] 30.8 µM

COC(=O)c1c(Cl)c(Cl)c(C(=O)OC)c(Cl)c1Cl
active: [3] 39 µM
not listed: [8] | [10]
inactive: all other assays above

Fc1ccccc1[C@@H](F)COC1CCC(Nc2ncnc3[nH]ncc23)CC1 (stereo partly drawn)
active: [1] 27.6 µM | [3] 39 µM | [4] 30 µM | [7] 28.2 µM
not listed: [10]
inactive: all other assays above

Cc1c(-c2cccnc2)c2ccccc2n1CCCCC(=O)O
not listed: [10]
inactive: all other assays above

O=C(O)c1cc(N=Nc2ccc(S(=O)(=O)Nc3ccccn3)cc2)ccc1O
not listed: [8] | [10]
inactive: all other assays above
